ALR inh: inhibitors of human ALR sulfhydryl oxidase, primary screen, biochemical, H2O2 detection, HRP-luminol luminescence, single point; FAD-linked sulfhydryl oxidase ALR (Homo sapiens), P55789; purified ALR, DTT oxidation; inhibition, % (test concentration not listed); hit rate 3.8% among 290,000;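 active = mean replicate inhibition above about 79%, with every replicate also reaching it, limit read from the data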
Target sequence (P55789 whole entry, looked up): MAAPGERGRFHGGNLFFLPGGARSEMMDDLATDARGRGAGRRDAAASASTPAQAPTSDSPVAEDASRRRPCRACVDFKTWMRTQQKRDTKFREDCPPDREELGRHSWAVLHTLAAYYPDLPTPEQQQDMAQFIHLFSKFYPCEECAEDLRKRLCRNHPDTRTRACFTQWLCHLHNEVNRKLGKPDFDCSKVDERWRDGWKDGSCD
MIN6 prolif: inducers of MIN6 beta-cell proliferation, primary screen, ATP luminescence, uHTS. MIN6 cells proliferation, ATPlite luminescence, 48 h; cells starved in 0.2% serum; 100% = growth in 10% serum. proliferation, % at 10 µM. hit rate 0.29% among 330,000. AID 2380, 2010;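 active = compounds whose signal lies at least 3.5 SD above the mean of all wells on their plate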;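 note: 0% = DMSO-treated cells in low-serum medium and 100% = 10% serum control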
Exocytosis inh: LAMP-1 surface exposure blockers, TALL-104 cells – cell-based, flow cytometry, MLPCN library, primary screen | TALL-104 LAMP-1 surface exposure; cells stimulated with thapsigargin and PMA | inhibition, % at 10 µM | hit rate 0.66% among 360,000 | AID 651702, 2012;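 active = inhibition above about 55%, limit read from the data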
GASC-1 inh: inhibitors of GASC-1 histone demethylase, primary screen, biochemical, fluorescence, DELFIA europium | hit rate 0.069% among 330,000 | GST-JMJD2C(1-420) H3K9me3 demethylation | inhibition, % at 2.35 µM;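 active = more than half of a compound's replicate wells show inhibition beyond 50%, single wells judged on their own value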;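 note: signal counts dimethyl H3K9 product captured on neutravidin plate; 0% = median of DMSO wells and 100% = 0.3 times that DMSO median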
Target sequence (Q9H3R0 1-420 limits assumed): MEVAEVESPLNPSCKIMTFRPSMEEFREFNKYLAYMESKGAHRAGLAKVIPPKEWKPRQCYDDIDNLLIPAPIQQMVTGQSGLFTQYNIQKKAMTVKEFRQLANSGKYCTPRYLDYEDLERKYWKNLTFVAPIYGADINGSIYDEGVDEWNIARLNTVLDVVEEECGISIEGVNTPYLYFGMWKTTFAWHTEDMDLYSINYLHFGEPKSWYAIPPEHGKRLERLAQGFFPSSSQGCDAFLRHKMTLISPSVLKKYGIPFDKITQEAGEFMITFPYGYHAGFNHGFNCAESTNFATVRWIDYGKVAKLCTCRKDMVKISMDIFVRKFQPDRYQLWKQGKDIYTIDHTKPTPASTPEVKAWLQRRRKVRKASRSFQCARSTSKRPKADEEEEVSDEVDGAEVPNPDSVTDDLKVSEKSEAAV
PfM18AAP inh: PfM18AAP inhibitors, malaria aminopeptidase, primary screen, biochemical, QFRET, recombinant enzyme. H-Glu-NHMec fluorogenic cleavage. AID 1822, 2009. M18 aspartyl aminopeptidase (Plasmodium falciparum 3D7). hit rate 1.2% among 290,000. inhibition, % at 7.35 µM;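 active = inhibition above the campaign mean inhibition over all tested compounds plus 3 SD, cut at about 28% in these data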;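 note: 0% = plate median of test compound wells and 100% = 2 mM ZnCl2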
SMARCA2 act: SMARCA2 (BRM) function activators, primary screen, cell-based, luminescence, high throughput | activation, % at 9.1 µM | MG213 cells, MMTV-luciferase reporter, dexamethasone, overnight | hit rate 1% among 370,000; in the data active = activation above about 7.8%;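 note: 0% = vehicle wells and 100% = reference activator wells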
Granule exo CP1: inhibitors of lytic granule exocytosis, confirmation, TALL-104 cells, flow cytometry, Cherry Pick01; hit rate 11% among 1,500; LAMP-1 externalization; stimulated with PMA plus thapsigargin; AID 651954, 2012; inhibition, % at 10 µM; shares compounds with Exocytosis inh; in the data active = inhibition above about 60%;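 note: 0% = stimulated vehicle wells and 100% = unstimulated wells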
Starred values were filed as active, the others as inactive; . = no result shown. Rows were chosen to be rich in hits. Some 5.4% of all compounds tested hit in one or more screens of this group.

SMILES	ALR inh	MIN6 prolif	Exocytosis inh	GASC-1 inh	PfM18AAP inh	SMARCA2 act	Granule exo CP1
COc1ccc(CCNc2nc(C)cc(=O)[nH]2)cc1OC	4	0	-5	-3	3	-3	.
NC(=O)c1ncn2c(=O)n(CCCl)nnc12	.	.	.	.	.	-1	.
COc1ccc(CC(=O)NC2CCCCN(Cc3ccc(Cl)cc3)C2=O)cc1OC (stereo unspecified)	.	.	.	.	.	-1	.
COc1ccc(NC(=O)C2CCN(C(=O)C3CC(=O)N(c4ccc(C)cc4)C3)CC2)c(OC)c1 (stereo unspecified)	-14	-2	69*	-6	-2	1	-14
NC(Cc1ccc(O)cc1)C(=O)NN=Cc1ccccc1O (stereo unspecified)	.	.	.	.	.	4	.
CC(C)CC(=O)NC1(C(F)(F)F)NC(=O)N(c2ccccc2)C1=O (stereo unspecified)	.	-1	90*	2	3	-3	-4
CCN1C(c2ccccc2)C(C)C(=O)C(C)C1c1ccccc1 (stereo unspecified)	-14	-4	58*	-3	-1	0	-2
COC(=O)[C@]12C[C@H](CC(=O)N3CCCCC3)C(=O)N(Cc3ccc4c(c3)OCO4)C1=C[C@H](COCc1ccccc1)O[C@@H]2C	.	.	.	.	.	-3	.
CC1CCCN(CCOc2cccc(Oc3ccccc3)c2)C1 (stereo unspecified)	2	-4	60*	13	4	3	-10
COc1ccc(Cn2ccc3ccc(-c4ccc5ccn(C(=O)C6CCCCC6)c5c4)cc32)cc1	.	.	.	.	.	0	.
CCOc1cccc2sc(N(CCCN(C)C)C(=O)c3ccc(S(=O)(=O)N(CC)Cc4ccccc4)cc3)nc12	-6	-7	64*	-14	-3	0	60*
CN(C(=O)c1ccc(OC2CCN(S(=O)(=O)N(C)C)CC2)cc1)C1CCCCC1	-6	-6	64*	5	-2	-1	-1
Cc1c(C)n(-c2ccccc2)c2ncnc(NCCN(C)C)c12	-11	3	65*	0	0	0	-10
COc1ccc(/C=C(\C#N)C(=O)N=CN(C)C)cc1	72	-2	1	9	-15	1	.
O=C(NC(=S)Nc1ccc(CN2CCOCC2)cc1)c1ccc(-c2cccc(Cl)c2)o1	-10	-6	58*	4	-3	-4	25
CCOC(=O)[C@]12CCCC3=C1N(CCC3)C(=O)[C@@H](CC(=O)NCCc1ccccc1OC)C2	.	.	.	.	.	-3	.
CCOC(=O)N1CCC(NC(=O)C2CCCN(Cc3nc(-c4ccc(CC)cc4)oc3C)C2)CC1 (stereo unspecified)	-1	-4	62*	-38	-2	-7	-3
CCOC(=O)c1[nH]c2ccc(OC)cc2c1NC(=O)/C=C/c1ccc2c(c1)OCO2	-2	0	0	1	-8	-3	.
Cc1ccccc1N1CCN(C(=O)NCc2cccc(Cl)c2)CC1	-4	-3	86*	11	-8	1	-4
O=S(=O)(c1ccccc1)n1c(CN2CCOCC2)nc2ccccc21	.	.	.	.	.	-3	.
CCOC(=O)C1=NOC(C(=O)NCCO)(C(=O)C2CC2)C1 (stereo unspecified)	.	.	.	.	.	1	.
CC(C)CN(CC(C)C)C(=O)c1cn(C(C)c2ccccc2)nn1 (stereo unspecified)	.	.	.	.	.	-8	.
COc1cc(C(=O)NCC(c2cccnc2)N2CCN(C)CC2)cc(OC)c1OC (stereo unspecified)	-17	-3	2	-27	-6	4	.
CCC(=O)N[C@@H]1C[C@@H]2O[C@@H](CO)CC[C@@H]2O[C@@H]1CCc1ccc(-c2cccc(OC)c2)cc1	.	.	.	.	.	-3	.
Cc1cc(C)n(CCc2nc(-c3ccc(C)o3)cs2)n1	95*	-5	68*	16	-123	1	-3
SMILES	ALR inh	MIN6 prolif	Exocytosis inh	GASC-1 inh	PfM18AAP inh	SMARCA2 act	Granule exo CP1
COc1ccc(S[C@]2(C(=O)N3CCCC3)CC(=O)N(P(=O)(OC)OC)[C@@H]2c2ccc(OC)cc2)cc1	.	.	.	.	.	-5	.
Cc1cc(Br)ccc1OCCCN1CCC(C(O)(c2ccccc2)c2ccccc2)CC1	.	.	.	.	.	-4	.
CN(c1ccc(C(=O)Nc2cccnc2)cc1)S(=O)(=O)c1ccc(Cl)cc1	0	-1	6	1	-3	-2	.
COc1ccc(-c2cn(-c3ccc(C)cc3C)c(=S)[nH]2)cc1OC	17	-2	2	8	3	4	.
COc1cccc(-c2nc(NC(C)(C)C)c3ccccc3n2)c1O	.	-6	56*	1	-2	0	-11
CCOC(=O)N1CCN(S(=O)(=O)c2ccc(C(=O)N(CCCN(C)C)c3nc4ccc(CC)cc4s3)cc2)CC1	-1	-7	62*	-10	9	2	-3
Cc1nnc(-c2ccccc2)o1	-3	2	4	-4	-19	-3	.
COC(=O)[C@H](Cc1c[nH]c2ccccc12)NC(=O)CCCc1c[nH]c2ccccc12	5	-2	74*	6	3	-3	-12
Cc1cc(C(C)(C)C)c(O)c(C(C)(C)C)c1	10	0	0	-33	1	-4	.
COc1cc2c(cc1OC)C(C)N(CCc1ccc(Cl)cc1)CC2 (stereo unspecified)	-5	-2	62*	7	.	-2	-12
COC(=O)c1cc2c(c3c4cc(C)ccc4n(S(=O)(=O)c4ccc(C)cc4)c13)C(=O)N(C)C2	.	.	.	.	.	-6	.
CC(C)CCNC(=O)C1CC2Cn3c(nc4cc(Cl)c(Cl)cc43)C2N1C (stereo unspecified)	-6	-2	62*	3	.	-1	-12
CCCCCc1c(-c2ccc(OC)cc2)ncn1CCc1ccccc1OC	.	.	68*	.	.	-4	17
Cc1ccccc1NC(=O)CSc1nnc(-c2cc(-c3ccccc3)n[nH]2)n1N	.	.	.	.	.	0	.
Cc1cccc(OCCCN2CCC(C(O)(c3ccccc3)c3ccccc3)CC2)c1	.	.	.	.	.	-3	.
CCCCC[C@H](C)N1C[C@@H](COCc2ccccc2)Oc2cc(N3CC[C@H](N(C)C)C3)ccc2S1(=O)=O	.	.	75*	.	.	0	24

Source: PubChem BioAssay
